Experiment [1] addresses Rho-associated protein kinase 1 (Homo sapiens) (UniProt Q13464). The note with it: at 1 µM.
The target in experiment [2] is Rho-associated protein kinase 2 (Homo sapiens) (UniProt O75116). To be noted: at 0.1 µM.
Experiment [3] shares this target. The note with it: at 1 µM.
Experiment [4] addresses Ribosomal protein S6 kinase alpha-1 (Homo sapiens) (UniProt Q15418). To be noted: at 0.1 µM.
Experiment [5] shares this target. To be noted: at 1 µM.
Experiment [6] deals with Ribosomal protein S6 kinase alpha-3 (Homo sapiens) (UniProt P51812). The note with it: at 0.1 µM.
Sequence of Ribosomal protein S6 kinase alpha-3 (Homo sapiens) (P51812 whole entry): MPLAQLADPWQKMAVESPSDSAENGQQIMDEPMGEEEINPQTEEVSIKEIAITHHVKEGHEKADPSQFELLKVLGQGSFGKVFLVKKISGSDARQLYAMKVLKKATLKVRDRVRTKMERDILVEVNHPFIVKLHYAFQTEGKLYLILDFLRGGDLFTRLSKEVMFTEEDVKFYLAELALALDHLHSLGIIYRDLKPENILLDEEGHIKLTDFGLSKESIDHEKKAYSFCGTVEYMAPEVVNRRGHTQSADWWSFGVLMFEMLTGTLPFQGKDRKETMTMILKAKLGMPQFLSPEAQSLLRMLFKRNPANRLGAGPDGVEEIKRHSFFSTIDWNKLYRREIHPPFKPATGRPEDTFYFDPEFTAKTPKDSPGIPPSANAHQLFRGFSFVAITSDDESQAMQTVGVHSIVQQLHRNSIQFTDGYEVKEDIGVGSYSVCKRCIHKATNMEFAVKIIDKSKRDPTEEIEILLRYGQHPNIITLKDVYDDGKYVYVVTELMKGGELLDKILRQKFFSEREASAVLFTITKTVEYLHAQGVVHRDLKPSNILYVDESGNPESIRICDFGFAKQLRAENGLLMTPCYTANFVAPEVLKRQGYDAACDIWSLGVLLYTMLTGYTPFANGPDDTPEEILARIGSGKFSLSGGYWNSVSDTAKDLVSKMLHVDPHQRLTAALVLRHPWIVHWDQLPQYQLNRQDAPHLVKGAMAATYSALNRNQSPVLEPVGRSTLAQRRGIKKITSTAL
The target is the same in experiment [7]. To be noted: at 1 µM.
For experiment [8], the target named is Ribosomal protein S6 kinase alpha-2 (Homo sapiens) (UniProt Q15349). To be noted: at 0.1 µM.
Experiment [9] shares this target. To be noted: at 1 µM.
The target in experiment [10] is Ribosomal protein S6 kinase alpha-6 (Homo sapiens) (UniProt Q9UK32). The note with it: at 0.1 µM.
Experiment [11] has the same target. To be noted: at 1 µM.
Experiment [12] has as its target T1, Serine/threonine-protein kinase Sgk1 (Homo sapiens) (UniProt O00141).
T1 sequence (whole entry): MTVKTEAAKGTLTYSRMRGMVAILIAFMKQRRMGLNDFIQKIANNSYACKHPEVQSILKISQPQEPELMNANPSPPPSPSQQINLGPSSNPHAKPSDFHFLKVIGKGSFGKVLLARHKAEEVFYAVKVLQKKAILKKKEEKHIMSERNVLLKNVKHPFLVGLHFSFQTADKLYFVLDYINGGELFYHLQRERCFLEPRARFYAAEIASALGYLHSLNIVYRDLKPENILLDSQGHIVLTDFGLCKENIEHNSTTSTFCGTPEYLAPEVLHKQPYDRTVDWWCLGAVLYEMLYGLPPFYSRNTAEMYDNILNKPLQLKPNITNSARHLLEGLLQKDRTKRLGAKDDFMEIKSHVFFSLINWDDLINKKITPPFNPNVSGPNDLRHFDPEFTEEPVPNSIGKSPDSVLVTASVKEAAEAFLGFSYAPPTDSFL
To be noted: at 0.1 µM.

Experiment [13] concerns the target T1, Serine/threonine-protein kinase Sgk1 (Homo sapiens). To be noted: at 1 µM.
Experiment [14] has as its target T2, Serine/threonine-protein kinase Sgk2 (Homo sapiens) (UniProt Q9HBY8).
T2 sequence (whole entry): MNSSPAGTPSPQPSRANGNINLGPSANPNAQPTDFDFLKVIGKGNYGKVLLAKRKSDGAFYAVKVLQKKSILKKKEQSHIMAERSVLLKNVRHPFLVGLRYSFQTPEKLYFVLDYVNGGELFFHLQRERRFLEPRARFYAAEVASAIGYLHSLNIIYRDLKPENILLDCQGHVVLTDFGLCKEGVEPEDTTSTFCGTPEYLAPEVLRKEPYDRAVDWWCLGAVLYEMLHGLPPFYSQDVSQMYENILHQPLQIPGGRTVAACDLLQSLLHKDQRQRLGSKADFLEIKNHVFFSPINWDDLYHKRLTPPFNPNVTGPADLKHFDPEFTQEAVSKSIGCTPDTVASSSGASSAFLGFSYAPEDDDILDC
To be noted: at 0.1 µM.

Experiment [15] concerns the target T2, Serine/threonine-protein kinase Sgk2 (Homo sapiens). To be noted: at 1 µM.
Experiment [16] addresses T3, Serine/threonine-protein kinase Sgk3 (Homo sapiens) (UniProt Q96BR1).
T3 sequence (whole entry): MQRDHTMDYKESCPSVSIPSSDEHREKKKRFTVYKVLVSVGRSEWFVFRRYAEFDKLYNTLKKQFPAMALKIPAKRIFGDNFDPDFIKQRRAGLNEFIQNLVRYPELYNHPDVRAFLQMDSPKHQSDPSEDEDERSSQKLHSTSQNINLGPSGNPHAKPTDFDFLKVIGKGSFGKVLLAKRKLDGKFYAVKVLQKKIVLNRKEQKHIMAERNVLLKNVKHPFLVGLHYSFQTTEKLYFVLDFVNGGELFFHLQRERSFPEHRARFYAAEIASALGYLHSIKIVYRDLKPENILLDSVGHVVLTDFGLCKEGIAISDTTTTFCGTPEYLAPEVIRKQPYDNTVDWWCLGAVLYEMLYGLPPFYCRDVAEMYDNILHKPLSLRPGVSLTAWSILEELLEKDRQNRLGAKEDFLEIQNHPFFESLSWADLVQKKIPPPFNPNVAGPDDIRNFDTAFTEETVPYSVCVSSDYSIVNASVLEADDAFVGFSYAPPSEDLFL
The note with it: at 0.1 µM.

The target in experiment [17] is T3, Serine/threonine-protein kinase Sgk3 (Homo sapiens). To be noted: at 1 µM.
Experiment [18] deals with 5'-AMP-activated protein kinase catalytic subunit alpha-1 (Homo sapiens) (UniProt Q13131). To be noted: at 0.1 µM.
Sequence of 5'-AMP-activated protein kinase catalytic subunit alpha-1 (Homo sapiens) (Q13131 whole entry, looked up): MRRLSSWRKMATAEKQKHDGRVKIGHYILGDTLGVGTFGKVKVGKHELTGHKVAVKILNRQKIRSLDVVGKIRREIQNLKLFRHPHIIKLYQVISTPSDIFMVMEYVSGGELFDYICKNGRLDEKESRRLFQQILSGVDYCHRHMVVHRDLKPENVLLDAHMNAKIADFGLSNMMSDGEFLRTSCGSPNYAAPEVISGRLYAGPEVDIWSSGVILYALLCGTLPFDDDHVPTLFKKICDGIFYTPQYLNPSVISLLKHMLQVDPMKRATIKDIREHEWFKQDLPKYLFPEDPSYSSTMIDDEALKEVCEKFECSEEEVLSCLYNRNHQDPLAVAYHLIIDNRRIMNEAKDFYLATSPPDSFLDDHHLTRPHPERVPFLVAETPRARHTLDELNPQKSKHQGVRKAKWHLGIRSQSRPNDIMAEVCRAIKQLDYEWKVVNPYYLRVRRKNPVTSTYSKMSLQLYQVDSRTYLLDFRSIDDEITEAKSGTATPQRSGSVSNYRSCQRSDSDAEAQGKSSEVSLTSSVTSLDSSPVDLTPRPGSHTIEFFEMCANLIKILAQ
Experiment [19] shares this target. To be noted: at 1 µM.
For experiment [20], the target named is 5'-AMP-activated protein kinase catalytic subunit alpha-2 (Homo sapiens) (UniProt P54646). The note with it: at 0.1 µM.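 Further: mean inhibition measured on the AMPK complex of alpha2, beta1 and gamma1 subunits.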
Sequence of 5'-AMP-activated protein kinase catalytic subunit alpha-2 (Homo sapiens) (P54646 whole entry, looked up): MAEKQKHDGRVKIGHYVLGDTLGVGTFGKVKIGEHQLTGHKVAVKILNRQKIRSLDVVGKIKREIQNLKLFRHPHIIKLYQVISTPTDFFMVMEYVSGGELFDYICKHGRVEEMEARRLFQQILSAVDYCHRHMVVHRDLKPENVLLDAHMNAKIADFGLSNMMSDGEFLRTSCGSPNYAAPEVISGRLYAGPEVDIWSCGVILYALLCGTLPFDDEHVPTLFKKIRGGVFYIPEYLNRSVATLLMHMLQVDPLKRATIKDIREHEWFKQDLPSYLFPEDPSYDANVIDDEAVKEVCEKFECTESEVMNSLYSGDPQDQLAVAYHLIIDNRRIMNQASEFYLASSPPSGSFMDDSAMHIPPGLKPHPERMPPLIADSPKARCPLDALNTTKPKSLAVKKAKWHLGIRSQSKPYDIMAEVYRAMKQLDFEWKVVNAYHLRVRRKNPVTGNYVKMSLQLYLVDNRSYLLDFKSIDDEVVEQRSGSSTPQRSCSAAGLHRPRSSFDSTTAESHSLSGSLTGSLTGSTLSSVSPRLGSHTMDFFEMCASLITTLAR

Each structure is given as a SMILES string.

Broadly, the inhibition is the relative decrease from the control value, in per cent.

Sequence of Rho-associated protein kinase 2 (Homo sapiens) (O75116 whole entry, looked up): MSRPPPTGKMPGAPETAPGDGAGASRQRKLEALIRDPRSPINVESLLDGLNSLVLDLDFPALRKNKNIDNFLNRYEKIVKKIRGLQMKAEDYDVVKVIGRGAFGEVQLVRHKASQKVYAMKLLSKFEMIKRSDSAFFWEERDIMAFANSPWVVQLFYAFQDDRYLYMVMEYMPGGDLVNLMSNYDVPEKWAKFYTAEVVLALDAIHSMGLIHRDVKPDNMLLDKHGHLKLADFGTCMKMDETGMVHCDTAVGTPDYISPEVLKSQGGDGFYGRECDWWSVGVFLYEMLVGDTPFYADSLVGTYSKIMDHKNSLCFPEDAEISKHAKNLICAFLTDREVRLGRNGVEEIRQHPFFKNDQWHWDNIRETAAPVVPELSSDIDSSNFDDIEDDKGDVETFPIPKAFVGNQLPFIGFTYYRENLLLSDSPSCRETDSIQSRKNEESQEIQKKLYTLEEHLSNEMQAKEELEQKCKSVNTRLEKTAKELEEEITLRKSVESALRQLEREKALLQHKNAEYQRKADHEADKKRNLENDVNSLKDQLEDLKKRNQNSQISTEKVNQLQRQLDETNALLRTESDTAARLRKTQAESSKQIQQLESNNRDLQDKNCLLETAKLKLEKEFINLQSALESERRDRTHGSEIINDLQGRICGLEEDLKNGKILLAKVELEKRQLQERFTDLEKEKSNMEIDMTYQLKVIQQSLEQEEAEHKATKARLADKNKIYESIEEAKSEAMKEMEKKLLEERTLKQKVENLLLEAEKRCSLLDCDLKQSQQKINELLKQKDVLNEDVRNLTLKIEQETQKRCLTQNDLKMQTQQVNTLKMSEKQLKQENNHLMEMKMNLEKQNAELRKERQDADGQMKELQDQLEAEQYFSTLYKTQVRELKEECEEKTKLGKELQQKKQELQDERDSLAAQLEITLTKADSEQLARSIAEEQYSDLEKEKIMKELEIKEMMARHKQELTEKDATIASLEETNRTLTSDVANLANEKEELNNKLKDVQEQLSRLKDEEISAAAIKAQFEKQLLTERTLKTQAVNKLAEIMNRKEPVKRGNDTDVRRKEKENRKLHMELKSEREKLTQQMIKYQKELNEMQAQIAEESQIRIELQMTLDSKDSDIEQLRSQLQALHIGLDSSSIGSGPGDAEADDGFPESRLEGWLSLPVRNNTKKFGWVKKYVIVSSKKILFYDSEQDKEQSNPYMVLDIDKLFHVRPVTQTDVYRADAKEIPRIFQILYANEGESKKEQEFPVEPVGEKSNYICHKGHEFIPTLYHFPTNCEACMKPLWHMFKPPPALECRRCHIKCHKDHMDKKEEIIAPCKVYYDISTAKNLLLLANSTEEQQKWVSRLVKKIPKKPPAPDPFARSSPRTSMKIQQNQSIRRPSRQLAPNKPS
Sequence of Rho-associated protein kinase 1 (Homo sapiens) (Q13464 2-1354 limits assumed): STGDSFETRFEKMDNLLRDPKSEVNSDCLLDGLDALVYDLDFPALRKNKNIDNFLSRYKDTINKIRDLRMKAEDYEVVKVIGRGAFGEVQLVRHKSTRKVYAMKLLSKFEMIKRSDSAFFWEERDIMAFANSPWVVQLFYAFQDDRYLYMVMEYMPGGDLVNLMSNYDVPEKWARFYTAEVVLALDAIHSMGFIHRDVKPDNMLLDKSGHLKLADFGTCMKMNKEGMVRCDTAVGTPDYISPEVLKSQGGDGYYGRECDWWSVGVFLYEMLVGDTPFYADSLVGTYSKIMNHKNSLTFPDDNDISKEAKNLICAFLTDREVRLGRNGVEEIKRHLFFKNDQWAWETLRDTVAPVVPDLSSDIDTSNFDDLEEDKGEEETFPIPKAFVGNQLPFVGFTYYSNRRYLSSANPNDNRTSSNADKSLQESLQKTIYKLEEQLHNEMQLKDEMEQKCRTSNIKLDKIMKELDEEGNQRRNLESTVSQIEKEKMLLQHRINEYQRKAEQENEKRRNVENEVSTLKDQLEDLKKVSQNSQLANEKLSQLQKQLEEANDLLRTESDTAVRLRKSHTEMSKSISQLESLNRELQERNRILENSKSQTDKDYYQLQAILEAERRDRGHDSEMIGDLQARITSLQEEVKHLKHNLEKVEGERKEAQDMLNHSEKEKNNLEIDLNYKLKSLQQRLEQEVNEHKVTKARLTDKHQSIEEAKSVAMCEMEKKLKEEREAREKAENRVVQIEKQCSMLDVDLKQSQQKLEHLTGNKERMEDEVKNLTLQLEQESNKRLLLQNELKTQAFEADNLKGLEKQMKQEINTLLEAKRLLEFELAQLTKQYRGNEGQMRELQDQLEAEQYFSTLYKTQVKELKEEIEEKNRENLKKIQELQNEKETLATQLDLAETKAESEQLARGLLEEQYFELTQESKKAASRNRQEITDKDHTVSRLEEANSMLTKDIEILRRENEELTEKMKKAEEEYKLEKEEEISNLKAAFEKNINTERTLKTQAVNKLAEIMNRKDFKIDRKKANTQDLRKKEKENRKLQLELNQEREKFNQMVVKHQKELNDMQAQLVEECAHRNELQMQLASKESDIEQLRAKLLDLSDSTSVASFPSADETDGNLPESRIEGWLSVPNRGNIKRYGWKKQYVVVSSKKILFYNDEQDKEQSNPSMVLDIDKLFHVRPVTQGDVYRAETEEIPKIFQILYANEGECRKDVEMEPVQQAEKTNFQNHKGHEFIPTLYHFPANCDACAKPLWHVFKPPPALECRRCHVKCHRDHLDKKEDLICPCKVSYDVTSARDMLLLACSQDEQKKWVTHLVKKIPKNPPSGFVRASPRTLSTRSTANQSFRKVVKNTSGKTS

As for `COc1cc2ncn(-c3cc(OCc4ccccc4C(F)(F)F)c(C(C)=O)s3)c2cc1OC`, the inhibition stood at 2.18% in experiment [1]; 1.87% in experiment [2]; 2.95% in experiment [3]; 1.38% in experiment [4]; 2.01% in experiment [5]; 0.97% in [6]. Also, the inhibition stood at 1.14% in experiment [7]; 2.48% in experiment [8]; 2.5% in experiment [9]; 1.64% in [10]; 1.71% in [11]; 2.88% in [12]. Besides, the inhibition in experiment [13] worked out at 2.59%; in [14] it was 3.09%; in experiment [15] it was 3.04%; in experiment [16], 3.08%; in experiment [17] it was 2.17%; in experiment [18], 1.8%. The inhibition in [19] was 2.83%; in experiment [20] it was -0.02%.

Turning to `Clc1ccc(CNc2nccc(-c3cnn4ncccc34)n2)cc1`, the inhibition came out at 1.31% in experiment [1]; 2.04% in experiment [2]; 2.71% in experiment [3]; 1.41% in experiment [4]; 1.24% in experiment [5]; 0.05% in [6]. Further, the inhibition was found to be 0.52% in experiment [7]; 0.62% in experiment [8]; 0.33% in experiment [9]; 2.62% in [10]; 0.72% in experiment [11]; 0.33% in experiment [12]. Also, the inhibition in experiment [13] is 3.99%; in [14], 3.3%; in [15], 1.91%; in experiment [16] it was 0.59%; in experiment [17] it was 0.73%; in experiment [18], -0.21%. For the same compound, the figures for the inhibition in experiment [19] and in experiment [20] were 1.83% and -4.66%, respectively.

For the compound `NC(=O)c1ccc(Oc2nccc(-c3c(-c4ccc(F)cc4)ncn3C3CCNCC3)n2)cc1`, the inhibition in experiment [1] is 3.99%; in experiment [2], 3.87%; in [3], 4.42%; in experiment [4], 2.06%; in [5], 1.84%; in experiment [6] it was -0.35%. Besides, the inhibition in [7] was determined as 0.53%; in [8], 3.21%; in experiment [9], 4.43%; in experiment [10], 1.77%; in experiment [11], 3.24%; in experiment [12], 2.88%. The inhibition in experiment [13] worked out at 3.6%; in experiment [14], 1.93%; in experiment [15], 4.5%; in experiment [16] it was 3.5%; in experiment [17], 2.61%; in experiment [18] it was 2.33%. The inhibition in experiment [19] is 3.68%; in experiment [20] it was 7.31%.

For the compound `FC(F)(F)c1cccc(Nc2nccc(-c3cnn4nc(-c5ccccc5)ccc34)n2)c1`, the inhibition in experiment [1] was 0.48%; in [2] it was 1.21%; in experiment [3], 0.98%; in experiment [4] it was 1.01%; in experiment [5], 1.56%; in [6], 1.05%. Further, the inhibition was 1.35% in [7]; 1.39% in experiment [8]; 2.04% in [9]; 1.3% in experiment [10]; 0.82% in experiment [11]; 2.37% in [12]. Further, the inhibition in experiment [13] was found to be 2.67%; in [14], 1.96%; in experiment [15] it was 1.95%; in [16] it was 2.7%; in [17] it was 1.72%; in experiment [18], 1.9%. In addition, the inhibition in experiment [19] was 1.87%; in experiment [20], -0.41%.

For `Cc1ccc(C(=O)NC2CCC2)cc1-c1ccc(C(=O)NCC2CC2)cc1`, the inhibition in [1] was 1.32%; in [2] it was 1.03%; in experiment [3], -0.46%; in [4], 1.52%; in experiment [5], 1.45%; in experiment [6] it was 0.97%. For the same compound, the inhibition in experiment [7] amounted to 1.47%; in experiment [8], 1.58%; in experiment [9], 2.68%; in experiment [10] it was 1.63%; in experiment [11], 1.08%; in [12], 2.17%. In addition, the inhibition was 2.8% in experiment [13]; 0.49% in experiment [14]; -2.52% in experiment [15]; 0.54% in [16]; 1.57% in experiment [17]; 1.41% in experiment [18]. For the same compound, the results for the inhibition in [19] and in experiment [20] were 1.46% and 1.35%, respectively.

On to `CN(C)CCOc1ccc(-c2cc(-c3ccc4c(c3)CCC4=NO)c(-c3ccncc3)o2)cc1`, for which the inhibition was -1.5% in experiment [1]; -2.12% in [2]; -0.39% in [3]; -0.55% in [4]; -1.02% in experiment [5]; -0.48% in experiment [6]. Further, the inhibition in experiment [7] was -0.08%; in [8], -0.08%; in experiment [9], 0.83%; in [10], -0.45%; in experiment [11], -1.99%; in experiment [12] it was 1.28%. Moreover, the inhibition was 0.73% in [13]; -2.26% in [14]; 2.64% in [15]; 1.69% in experiment [16]; -4.66% in [17]; -1.39% in experiment [18]. Further, the figures for the inhibition in [19] and in experiment [20] were -0.8% and 0.73%, respectively.

These data come from ChEMBL document CHEMBL1961873, “Compounds: GSK PKIS; Assays: Nanosyn kinase panel” (2012).
